From PubChem BioAssay (NCATS) come the findings set out here.

Unmarked numbers belong to inactive results. Results filed as inconclusive are left out. Active and inactive are the calls of the source. Calls follow the shape of the dose curve; as a rule, active = well fitted curve in the direction sought with a large enough effect; inconclusive = small, poorly fitted or top-dose-only effect, or another doubt; inactive = no such curve, though single readings can be large; an effect the other way counts as inactive or inconclusive.

Test [1] addresses Cytochrome P450 2C9 (Homo sapiens) (UniProt P11712). The experiment in a line: qHTS Assay for Inhibitors and Substrates of Cytochrome P450 2C9 (AID 883). Also: nearly all actives have a fitted effect of over 60% in size. Also: potency is read from the fitted curve at half-maximal effect. As to activity change, negative = inhibition: % is scaled to controls: 0 for no effect and ±100 for the full control effect. Summed up:
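Signal: luciferase luminescence reporting luciferin produced by CYP2C9. Conditions: 10nM enzyme, Luciferin-H 100uM at KM, 25mM KPO4, 37C, 60 min NADPH-driven reaction. Reference: 57uM sulphaphenazole as 100% inhibition.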

Test [2] deals with Cytochrome P450 3A4 (Homo sapiens) (UniProt P08684). As to the kind of experiment: qHTS Assay for Inhibitors and Substrates of Cytochrome P450 3A4 (AID 884). Also: series mostly up to about 57 µM; % is scaled to controls: 0 for no effect and ±100 for the full control effect; nearly all actives have a fitted effect of over 50% in size. The procedure, abridged: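 20 nM human CYP3A4 with 25 uM Luciferin-PPXE (at KM) in 200 mM KPO4, preincubated 10 min with compound; NADPH regeneration started a 60 min RT reaction. Luciferin detected by luminescence, normalized to 57 uM ketoconazole as full inhibition.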
Chain of Cytochrome P450 3A4 (Homo sapiens) (P08684 whole entry, looked up): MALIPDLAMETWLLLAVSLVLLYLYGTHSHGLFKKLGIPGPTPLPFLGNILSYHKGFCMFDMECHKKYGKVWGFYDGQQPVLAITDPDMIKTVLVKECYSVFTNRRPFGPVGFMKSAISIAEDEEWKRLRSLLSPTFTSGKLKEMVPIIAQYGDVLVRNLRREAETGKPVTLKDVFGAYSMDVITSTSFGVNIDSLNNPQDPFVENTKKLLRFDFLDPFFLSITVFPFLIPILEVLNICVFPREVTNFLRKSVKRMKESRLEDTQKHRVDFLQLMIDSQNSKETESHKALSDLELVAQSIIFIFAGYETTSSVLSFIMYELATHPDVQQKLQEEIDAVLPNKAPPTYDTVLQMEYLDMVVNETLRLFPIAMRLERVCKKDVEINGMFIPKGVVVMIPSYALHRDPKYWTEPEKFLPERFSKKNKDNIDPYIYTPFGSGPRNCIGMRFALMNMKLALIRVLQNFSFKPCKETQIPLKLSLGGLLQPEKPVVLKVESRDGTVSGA
(In qHTS, concentration-response curves come from the screen itself.)

Test [3] deals with Cytochrome P450 2D6 (Homo sapiens) (UniProt P10635). The experiment in a line: qHTS Assay for Inhibitors and Substrates of Cytochrome P450 2D6 (AID 891). Also: nearly all actives have a fitted effect of over 60% in size. Also: potency is read from the fitted curve at half-maximal effect.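 As to activity change, negative = inhibition: luciferin methyl ether substrate demethylated by CYP2D6 with NADPH regeneration; % is scaled to controls: 0 for no effect and ±100 for the full control effect.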 The procedure, abridged:
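Human CYP2D6 (5 nM) with 30 uM Luciferin-ME EGE (at Km) in 100 mM KPO4, compound preincubated 10 min, then NADPH regeneration system for 60 min at room temperature. Luciferin read by luminescence; normalized to 1.43 uM quinidine.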

For test [4], the target named is Cytochrome P450 2C19 (Homo sapiens) (UniProt P33261). The experiment in a line: qHTS Assay for Inhibitors and Substrates of Cytochrome P450 2C19 (AID 899). Also: nearly all actives have a fitted effect of over 60% in size. Also: potency is read from the fitted curve at half-maximal effect. The procedure, abridged: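 Signal comes from luciferase acting on luciferin released by CYP2C19-mediated hydroxylation of Luciferin-H EGE, 10uM (KM). Assay mix: 5nM enzyme, 50mM KPO4; 60 min at 37C with NADPH regeneration. Data normalized against 57uM ketoconazole.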
Chain of Cytochrome P450 2C19 (Homo sapiens) (P33261 whole entry, looked up): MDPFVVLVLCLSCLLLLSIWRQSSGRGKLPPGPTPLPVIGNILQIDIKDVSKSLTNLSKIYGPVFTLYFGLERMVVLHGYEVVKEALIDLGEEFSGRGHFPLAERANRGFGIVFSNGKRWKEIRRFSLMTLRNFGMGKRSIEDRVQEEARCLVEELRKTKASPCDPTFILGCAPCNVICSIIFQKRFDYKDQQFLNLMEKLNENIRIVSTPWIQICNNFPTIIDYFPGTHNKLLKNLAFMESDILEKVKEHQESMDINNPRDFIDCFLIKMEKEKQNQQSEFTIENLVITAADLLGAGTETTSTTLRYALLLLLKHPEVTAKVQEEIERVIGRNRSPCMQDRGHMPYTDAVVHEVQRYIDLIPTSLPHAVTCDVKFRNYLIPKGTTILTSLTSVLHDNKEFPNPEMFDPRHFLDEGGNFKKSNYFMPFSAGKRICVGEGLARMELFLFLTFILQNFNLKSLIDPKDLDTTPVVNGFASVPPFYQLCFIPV

Test [5] has as its target Cytochrome P450 3A4 (Homo sapiens) (UniProt P08684). As to the kind of experiment: qHTS Assay for Activators of Cytochrome P450 3A4 (AID 885). Also: nearly all actives have a fitted effect of over 65% in size. The procedure, abridged: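 Signal was normalized against complete inhibition by 57 uM ketoconazole. The reaction used 20nM CYP3A4 with 25uM Luciferin-PPXE, 10-min compound preincubation and a 60-min NADPH-supported step at RT.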

Chain of Cytochrome P450 2D6 (Homo sapiens) (P10635 whole entry, looked up): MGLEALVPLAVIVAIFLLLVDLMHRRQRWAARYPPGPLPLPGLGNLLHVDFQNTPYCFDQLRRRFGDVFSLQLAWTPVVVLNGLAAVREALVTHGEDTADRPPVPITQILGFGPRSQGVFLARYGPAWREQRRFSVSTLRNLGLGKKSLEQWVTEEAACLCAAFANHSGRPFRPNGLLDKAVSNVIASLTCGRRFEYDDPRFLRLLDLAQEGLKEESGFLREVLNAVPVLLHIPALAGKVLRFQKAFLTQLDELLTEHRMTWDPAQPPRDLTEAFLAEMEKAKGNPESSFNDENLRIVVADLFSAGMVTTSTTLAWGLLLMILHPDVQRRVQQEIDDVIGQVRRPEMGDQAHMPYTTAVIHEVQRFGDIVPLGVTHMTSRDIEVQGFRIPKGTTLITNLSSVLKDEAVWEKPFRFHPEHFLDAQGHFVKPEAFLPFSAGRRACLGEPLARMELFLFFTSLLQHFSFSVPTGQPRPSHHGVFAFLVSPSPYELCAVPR
Chain of Cytochrome P450 2C9 (Homo sapiens) (P11712 whole entry, looked up): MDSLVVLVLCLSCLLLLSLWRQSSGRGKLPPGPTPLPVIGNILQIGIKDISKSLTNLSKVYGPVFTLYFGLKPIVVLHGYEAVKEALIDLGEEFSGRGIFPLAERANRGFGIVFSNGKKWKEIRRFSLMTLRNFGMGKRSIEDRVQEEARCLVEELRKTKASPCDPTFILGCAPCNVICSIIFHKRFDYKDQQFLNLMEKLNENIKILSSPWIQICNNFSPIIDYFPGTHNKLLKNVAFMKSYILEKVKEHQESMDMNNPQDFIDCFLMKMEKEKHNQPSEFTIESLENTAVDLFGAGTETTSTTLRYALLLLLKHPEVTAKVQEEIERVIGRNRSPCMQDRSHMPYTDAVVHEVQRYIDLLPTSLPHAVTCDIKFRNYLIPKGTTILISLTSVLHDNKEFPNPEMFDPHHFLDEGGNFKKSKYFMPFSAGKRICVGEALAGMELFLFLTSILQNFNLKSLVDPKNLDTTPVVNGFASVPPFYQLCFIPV

As to `CCOC(=O)OCC1OC(c2ccc(C(C)=O)cc2)C=CC1OC(=O)OCC` (stereo not given), the Potency entry in test [1], in test [3] and in test [4] was “inactive” in each case. For the same compound, the activity change, negative = inhibition in test [2] is -24.1% [at 11.4 µM].

As to `COC(C(C)/C=C/CC(=O)OCCCc1ccccc1)C1CCCCC1` (stereo not given), the Potency entry in test [1], in test [3] and in test [4] was “inactive” in each case. The activity change, negative = inhibition in test [2] is -20.5% [at 11.4 µM].

Take `C=C(C)CC1(c2ccccc2)Oc2ccccc2-c2nc3cc(Cl)c(Cl)cc3nc21` (stereo not given): the Potency result in test [1] and in test [3] was “inactive” throughout. Moreover, in test [2], the activity change, negative = inhibition was -4.89% [at 11.4 µM].

For the compound `CC(=O)c1ccc(C2C=CC(Oc3ccc(-c4ccccc4)cc3)C(CO)O2)cc1` (stereo not given), the Potency in test [1] was 3.98 µM (active). For the same compound, the activity change, negative = inhibition in test [2] is 0.0168% [at 11.4 µM]. Also, the Potency entry in test [3] was “inactive”.

Regarding `CCN1C(C)=C(C(=O)OC)C(c2ccccc2)N2C(=O)[C@@]3(C(=O)OC)O[C@@]12C1C(=O)N(c2ccccc2)C(=O)C13` (stereo not given in full), the Potency result in test [1], in test [3] and in test [4] was “inactive” in each case. For the same compound, the activity change, negative = inhibition in test [2] is -20.6% [at 11.4 µM].

Regarding `CCCc1cc2c(c(=O)o1)C(O)C1OC1C2=O` (stereo not given), the Potency entry in test [1], in test [3] and in test [4] was “inactive” in each case. The activity change, negative = inhibition in test [2] was -24% [at 11.4 µM].

As to `CC(O)CCCCCCC/C=C/C=C/C(N)=O` (stereo not given), the Potency result in test [1], in test [3] and in test [4] was “inactive” throughout. Further, the activity change, negative = inhibition in test [2] is -10.1% [at 11.4 µM].

On to `O=C(O)C1Cc2c([nH]c3ccccc23)C(c2ccccc2)N1` (stereo not given), for which the Potency result in test [1] is “inactive”. For the same compound, the activity change, negative = inhibition in test [2] is -14.4% [at 11.4 µM]. Besides, in test [3], the Potency was 3.98 µM (active).

As to `COC(=O)CC1=COC(O)C2C(CO)=CC[C@@H]12` (stereo not given in full), the Potency entry in test [1], in test [3] and in test [4] was “inactive” each time. Further, in test [2], the activity change, negative = inhibition was -14.7% [at 11.4 µM].

`Cc1c(OCc2ccccc2)cccc1OCc1ccccc1`: the Potency result in test [1], in test [3] and in test [4] was “inactive” throughout. In addition, the activity change, negative = inhibition in test [2] was -25.2% [at 11.4 µM].

As for `CC12C=C(/C=C/C=C/c3ccco3)C(C)(C1)C(/C=C/c1ccco1)CC2=O` (stereo not given), the Potency result in test [1], in test [3] and in test [4] was “inactive” throughout. Further, the activity change, negative = inhibition in test [2] was 5.62% [at 11.4 µM].

With `COC(=O)NC(c1cccc(F)c1)[C@]1(C(C)=O)CCCC1=O` (stereo not given in full), the Potency entry in test [1] and in test [3] was “inactive” in each case. The activity change, negative = inhibition in test [2] was -13.9% [at 11.4 µM].

As for `C=CCOCC1CN2C(CCC(C)C2c2ccc(Br)cc2)C(=O)O1` (stereo not given), the Potency result in test [1] and in test [3] was “inactive” each time. Further, the activity change, negative = inhibition in test [2] was -11.7% [at 11.4 µM].

Turning to `COC(=O)NC(/C=C/c1ccco1)[C@@]1(C(=O)OC)CCCC1=O` (stereo not given in full), the Potency result in test [1], in test [3] and in test [4] was “inactive” in each case. Besides, in test [2], the activity change, negative = inhibition was 2.43% [at 11.4 µM].

`O=Cc1ccc(OC2C=CC(c3ccccc3)OC2CO)cc1` (stereo not given): the Potency result in test [1], in test [3] and in test [4] was “inactive” throughout. Moreover, in test [2], the activity change, negative = inhibition was -9.85% [at 11.4 µM].

In the case of `COCC#Cc1ccc(C2NC(C(=O)O)CCC2C)cc1` (stereo not given), the Potency result in test [1], in test [3] and in test [4] was “inactive” each time. The activity change, negative = inhibition in test [2] was -8.92% [at 11.4 µM].

On to `CCCCCCC#CC1C=CC(OC(C)=O)C(COC(C)=O)O1` (stereo not given), for which, in test [1], the Potency result was “inactive”. Moreover, the activity change, positive = activation in test [5] was -57.5% [at 11.4 µM].

As for `CC1(C)OC(C(O)(c2cc(C(F)(F)F)cc(C(F)(F)F)c2)c2cc(C(F)(F)F)cc(C(F)(F)F)c2)C(C(O)(c2cc(C(F)(F)F)cc(C(F)(F)F)c2)c2cc(C(F)(F)F)cc(C(F)(F)F)c2)O1` (stereo not given), the Potency entry in test [1], in test [3] and in test [4] was “inactive” in each case. The activity change, negative = inhibition in test [2] was -21% [at 11.4 µM].

With `Cc1cc(=O)oc2cc(OC3C=CC(C#CC(C)(C)C)OC3CO)ccc12` (stereo not given), the Potency entry in test [1], in test [3] and in test [4] was “inactive” throughout. The activity change, negative = inhibition in test [2] was -2.04% [at 11.4 µM].

As to `CC[C@@H](c1ccccc1)n1c(=O)n2n(c1=O)[C@H]1[C@H](O)[C@H]3O[C@@H]3/C(=N/OC/C=C(\C)CCC=C(C)C)[C@@H]1CC2`, the Potency result in test [1] is “inactive”. For the same compound, the activity change, positive = activation in test [5] is -40.3% [at 11.4 µM].

For `C=C(C)C(O)C(CC/C=C(\C)C(=O)OCC)OC` (stereo not given), the Potency result in test [1] and in test [4] was “inactive” in each case. The activity change, negative = inhibition in test [2] was -25.2% [at 11.4 µM].

Regarding `COC(=O)NC(c1ccc(F)cc1)C(C(C)=O)C(=O)OC` (stereo not given), the Potency entry in test [1] and in test [4] was “inactive” throughout. The activity change, negative = inhibition in test [2] was -15% [at 11.4 µM].

On to `COc1ccc(OC)c(C2OCCC=CC2C)c1` (stereo not given), for which the Potency result in test [1], in test [3] and in test [4] was “inactive” in each case. Also, the activity change, negative = inhibition in test [2] is -16.9% [at 11.4 µM].

Consider `CO[C@H]1COC(=O)C/C=C\[C@H](C)[C@@H](OC)COC(=O)[C@@H](C)COC(=O)C/C=C\[C@@H]1C`, for which the Potency in test [1] was 2.51 µM (active). The activity change, positive = activation in test [5] is -56.2% [at 11.4 µM].

As for `CC(C)=NOCc1cccc(-c2cc(-c3ccccc3)no2)c1`, in test [1], the Potency is 3.98 µM (active). Also, the activity change, positive = activation in test [5] is -40.1% [at 11.4 µM].

Turning to `COC(=O)C/C=C1\c2ccccc2C(OC)C1C` (stereo not given), the Potency result in test [1] and in test [4] was “inactive” throughout. For the same compound, in test [2], the activity change, negative = inhibition is -21.3% [at 11.4 µM].

For `CC12C=C(/C=C/CCc3ccco3)C(C)(C1)C(CCc1ccco1)CC2=O` (stereo not given), the Potency result in test [1] and in test [4] was “inactive” in each case. In addition, the activity change, negative = inhibition in test [2] is -9.62% [at 11.4 µM].

On to `Cc1ccccc1OC1C=CC(c2ccccc2)OC1CO` (stereo not given), for which the Potency result in test [1] and in test [3] was “inactive” throughout. The activity change, negative = inhibition in test [2] is -11.7% [at 11.4 µM]. The Potency in test [4] is 5.01 µM (active).
